Results on 14 molecules are retold here after publication PMC12136788.

T1: UNK ZnF1-3 (human, UniProt Q9C0B0 31-174)
T1 sequence: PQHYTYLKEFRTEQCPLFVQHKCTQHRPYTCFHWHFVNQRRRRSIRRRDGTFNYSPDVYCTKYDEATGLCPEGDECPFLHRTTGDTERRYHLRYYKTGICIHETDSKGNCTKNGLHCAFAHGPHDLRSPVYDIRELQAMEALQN

B1: chr17:90989275:90989276:-_ENSMUSG00000024109_ENSMUST00000160844|mus_mus|motif|central (ssRNA)
RNA: GGGAGUUCUACAGUCCGACGAUCAGAUGUUGUCUUGAAUUGGAAAAAUAGAUGCAUAGAGGUGUAGGCUUGCAAUGUAGCGGAGGCAACAUAGCUCGAUUUGGUCUUGAAGGUGACAGGAUCUGCGAUGAUGUUCCUGAAUCCCAACAGAGGAUUGAGCAUCA
B2: chrX:103214973:103214974:+_ENSMUSG00000031231_ENSMUST00000033582|mus_hu|FALSE|FALSE (ssRNA)
RNA: GGGAGUUCUACAGUCCGACGAUCAACAAUACAGAAAGUGGCUCCACUAGCUAAUACAGCAUUACCGUAUUUGUCAUGAAAAUCAGGUGUACGUUUCUGGUGGCUCUGCCUUGCCAUUGUUUGCUGAAUGCUUCGAACUUGGAGCAACAGAGGAUUGAGCAUCA
B3: chr2:35989780:35989781:-_ENSMUSG00000026889_ENSMUST00000028251|mus_hu|FALSE|FALSE (ssRNA)
RNA: GGGAGUUCUACAGUCCGACGAUCGCAUUCUCCAGGGGAAGAGUUUUGGUUUCUGCUUCCAUCAAUGUCUAUGAAAUACUCGUGGCCUCGGCGUGGUGCUCUCAGCUCAUGCCCGGAAACCAGGUCCCGACGCCGCGGUCAGACCAACAGAGGAUUGAGCAUCA
B4: 37444673_37445709_2339_CDS_ENSMUSG00000026113_ENSMUST00000027287|mouse|control|control (ssRNA)
RNA: GGGAGUUCUACAGUCCGACGAUCGUAGAGCUGCCGCAGGAAGCCACCGUCGUGCAGGCAGUUCCUCAGCUUGAUGAUAAAGCCACAGAUGAGGGCUGUCAGGGUUUGGCAGAAGACGACGUCACGGCGAUACUGCAGGCUGAGCAACAGAGGAUUGAGCAUCA
B5: chr14:46222469:46222470:-_ENSMUSG00000037697_ENSMUST00000051310|mus_hu|FALSE|FALSE (ssRNA)
RNA: GGGAGUUCUACAGUCCGACGAUCAUUCUCUGAAACUGAGGUAGGUUCUUUAGCUGGGUUGAGAAAGCUUGGCUUCAUAUGUUCAUAAGGUAAAGGAUUUGAAGUAUUGUACCAGUGGAUCUGGACAGGUGAAAUGUUGCUGUACAACAGAGGAUUGAGCAUCA
B6: chr5:106037793:106037794:+_ENSMUSG00000054720_ENSMUST00000067924|mus_mus|motif|central (ssRNA)
RNA: GGGAGUUCUACAGUCCGACGAUCUGUUGUCUUGUGUGGAAAAGGAAAAAAAAAUAAUAUAGGAAAGGCAUUAGGACGGCCGGAUUCUUUAUAUUGUAUUUGGUAGAAGCAUGUUUCAGUCAUACUCUGAUGAAAAAUAAGUUACAACAGAGGAUUGAGCAUCA
B7: chr5:106037793:106037794:+_ENSMUSG00000054720_ENSMUST00000067924|mus_hu|motif|central (ssRNA)
RNA: GGGAGUUCUACAGUCCGACGAUCCUUUGUGUACAUUUUGUGUGAAAAGGAAAAAAAAAUAGGAAAGGCAUUAAGACGGCCGGAUUAUUUAUACUGUAUUUGGUAGAAGCGUGUUUCAGUCAAACUUUAACGAAAAAUAAGUUACAACAGAGGAUUGAGCAUCA
B8: chr21:32491406:32491407:-_ENSG00000156299_ENST00000286827|hu_hu|motif|central (ssRNA)
RNA: GGGAGUUCUACAGUCCGACGAUCCAUAGUAUUUUAAACCCUUCUUAGGAAGUGGACAUUGUGACAUGGGAAAAGAAAAAGCGGUAAACCUUUUUUUAAAAAAAAAAAAAAAAUUGAAAGUGCUAUAACUUGUUUUUCUUCUUACAACAGAGGAUUGAGCAUCA
B9: chr11:9308113:9308114:-_ENSG00000166471_ENST00000528080|hu_hu|motif|central (ssRNA)
RNA: GGGAGUUCUACAGUCCGACGAUCAUUAGGCAGAAAUGGUGUUAUUCUCAAAAAUAUAAUGUAGUUAAUGAGAUGUUCUCGGUGACGUUCAACCUGCUGUGACCAUUUUACUGCUUUCUCUGUUAGGUAUUUGUAUACAACUGGCAACAGAGGAUUGAGCAUCA
B10: 57185256_57189016_303_CDS_ENSG00000146143_ENST00000607273|human|control|control (ssRNA)
RNA: GGGAGUUCUACAGUCCGACGAUCUUCAUCUUCUAAGUUUUCUCUGUAGGAAAACUUGAGCUUCCGAAGCUCACUCUCCAACUUACUCUGGUAUUGUUCAGUUCCUUUCACAUAGCUCACUCCAAGAUUUUCAACUGAUUUUAACAACAGAGGAUUGAGCAUCA
B11: chrX:119742084:119742085:+_ENSG00000232119_ENST00000371317|hu_hu|FALSE|FALSE (ssRNA)
RNA: GGGAGUUCUACAGUCCGACGAUCAAAAGGAUAUUUGUGAAGUAAUCUUAGGGUUGGAUAAAAAGGCCCUUCUCUUUGUCUAAAAAAGAGUAAUUCUCCAUUUACUGUAAGGAUUUCUAUAUGUUCAUGGCAUCGGACUAUUUUCAACAGAGGAUUGAGCAUCA
B12: chr5:106037793:106037794:+_ENSMUSG00000054720_ENSMUST00000067924|mus_mus|FALSE|FALSE (ssRNA)
RNA: B6 RNA with G77U, G78A, G81U, G82A
B13: chr14:57521665:57521666:+_ENSMUSG00000021945_ENSMUST00000022511|mus_mus|FALSE|FALSE (ssRNA)
RNA: GGGAGUUCUACAGUCCGACGAUCAACAACGUCAUCAUCAUCUUCUACUGAUGAGUUCUGAAACUUACUAGAUCUAGACACUAAAGGAUUAGGUGGGCCACUAAAUGAAUUUCCUACGUUCGUGAGACUAGUUGCCAUGGCUGUCAACAGAGGAUUGAGCAUCA
B14: chr4:76721835:76721836:+_ENSG00000138768_ENST00000264904|hu_mus|hu_hu_hu_mus_True|58_108 (ssRNA)
RNA: GGGAGUUCUACAGUCCGACGAUCGUUGGCUGGGGUUUUCUGAGACGCUCUGGAAUAUAACUCAUGUUUGCUAAUAAUCCUAGUUUCCUCUAUGAAAUUCUCUUUGCCAAUCCUCUUCUCUAUUAGUUGCUUUAGUUUCUCUUUCAACAGAGGAUUGAGCAUCA

Positions count from the first letter of the chain named. The full ranking holds about 24,000 sequences; the median of “enrichment r” is about 0.99, and the highest 2% start at about 3.7. This is one part of a sample in which the highest values are shown more often than they occur.

For this test, the target named is T1, UNK ZnF1-3. The experiment in a line: nsRBNS (natural sequence RNA bind-n-seq); RBNS binding buffer (assumed for nsRBNS): 25 mM Tris pH 7.5, 150 mM KCl, 3 mM MgCl2, 0.01% Triton X-100, 500 ug/ml BSA, 20 U/ml SUPERase-In, 4 C; UNK is unkempt and MSI1 is Musashi-1; names of the RNAs are library labels; protein concentration not given here; high values mean tight binding.
With B1, the binding signal stood at 1.21 enrichment R.
For B2, the binding signal is 1.13 enrichment R.
As to B3, the binding signal came out at 0.583 enrichment R.
B4: the binding signal worked out at 1.01 enrichment R.
To B5 belongs 1.5 enrichment R; to B6, 5.1 enrichment R; to B7, 3.77 enrichment R.
As for B8, the binding signal was 1.34 enrichment R.
On to B9, for which the binding signal amounted to 1.85 enrichment R.
With B10 the figure was 0.6 enrichment R; with B11, 0.455 enrichment R.
To B12 belongs 4.57 enrichment R; to B13, 1.09 enrichment R; to B14, 0.387 enrichment R.
